# Laboratory results taken from PubChem BioAssay (NCATS).
# Inconclusive results are not listed. Activity calls are given as the source filed them. Calls come from the whole dose curve; as a rule, active = well fitted curve in the direction sought with a large enough effect; inconclusive = small, poorly fitted or top-dose-only effect, or another doubt; inactive = no such curve, though single readings can be large; an effect the other way counts as inactive or inconclusive.
# Test system: astro (control astrocytes)
# Experiment: Drug repurposing screens with cells derived from glioblastoma tumor samples (AID 1345199); note: nearly all actives have a fitted effect of over 40% in size
# Settings: viability, ATP luminescence, 48 h; series mostly up to 45.9 µM; activity, negative = cell killing: at the top concentration
# Summary of the method: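 Primary testing used CD133+ neurospheres from four GBM patients, seven concentrations, 48 h exposure and ATP-based viability; confirmation added three slower-growing patient lines.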
# % is set by controls: 0 for no effect and ±100 for the full control effect; potency is the fitted concentration of half-maximal effect.
SMILES,"activity, negative = cell killing",Potency
O=C(O)c1nc(=O)[nH]c(=O)[nH]1,-8.82% (inactive),
CCC(=O)OCC(=O)[C@@]1(OC(=O)CC)[C@@H](C)C[C@@H]2[C@H]3CCC4=CC(=O)C=C[C@]4(C)[C@@]3(F)[C@@H](O)C[C@@]21C,-8.5% (inactive),
CC[C@H]1OC(=O)[C@H](C)[C@@H](O[C@H]2C[C@@](C)(OC)[C@@H](O)[C@H](C)O2)[C@H](C)[C@@H](O[C@@H]2O[C@H](C)C[C@H](N(C)C)[C@H]2O)[C@](C)(O)C[C@H](C)C(=NOCOCCOC)[C@H](C)[C@@H](O)[C@]1(C)O,7.95% (inactive),
NCC1CCC(C(=O)O)CC1 (stereo not given),-11.1% [at 21.2 µM] (inactive),
Fc1ccc(C(c2ccc(F)cc2)N2CCN(CC=Cc3ccccc3)CC2)cc1,,35.5 µM (active)
CCC[C@H](N[C@@H](C)C(=O)N1[C@@H]2CCCC[C@H]2C[C@H]1C(=O)O)C(=O)OCC,-16% (inactive),
CC[C@H](C)C(=O)O[C@H]1C[C@H](O)C=C2C=C[C@H](C)[C@H](CC[C@@H](O)C[C@@H](O)CC(=O)O)[C@H]21,-7.28% (inactive),
COc1cc2c(cc1OC)CC(=O)N(CCCN(C)C[C@H]1Cc3cc(OC)c(OC)cc31)CC2,-16.8% (inactive),
CN1CCN2c3ncccc3Cc3ccccc3C2C1 (stereo not given),-26% (inactive),
Clc1ccc(COC(Cn2ccnc2)c2ccc(Cl)cc2Cl)c(Cl)c1 (stereo not given),-29.4% [at 21.2 µM] (inactive),
CN1CC(=O)N2C(Cc3c([nH]c4ccccc34)[C@H]2c2ccc3c(c2)OCO3)C1=O (stereo not given in full),-26.3% (inactive),
N#Cc1c(N(CC(=O)O)CC(=O)O)sc(C(=O)O)c1CC(=O)O,-9.05% (inactive),
CC(C)CN(C[C@@H](O)[C@H](Cc1ccccc1)NC(=O)O[C@H]1CO[C@H]2OCC[C@H]21)S(=O)(=O)c1ccc(N)cc1,-20.4% (inactive),
CC(C)(CO)[C@@H](O)C(=O)NCCC(=O)O,-12.3% (inactive),

# Test system: not listed separately
# Experiment: qHTS assay to identify inhibitors of the type 1 interferon - major histocompatibility complex class I in skeletal muscle: Counter screen cell viability and HiBit confirmation (AID 1347412); note: nearly all actives have a fitted effect of over 60% in size
# Settings: iHSKM muscle cells + IFN-b, HiBiT or CellTiter-Glo, 24 h; HiBiT
# Summary of the method: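 After 24 h with human IFN-beta (4 ng/ml) and compound titrations (top 46 uM final, 1:3, 12 points), HLA-B HiBit myoblasts were lysed for either Nano-Glo HiBiT luminescence or CellTiter Glo viability on paired plates.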
row,SMILES,Potency
1,CC(C)Oc1cc(Nc2nc(N[C@@H](C)c3ccc(F)cn3)ncc2Cl)[nH]n1,9.91 µM (active)
2,COc1cc2nccc(Oc3ccc(NC(=O)Nc4ccc(F)cc4F)c(F)c3)c2cc1OC,8.83 µM (active)
3,COc1c(C)cnc(Cn2cnc3c(Cl)nc(N)nc32)c1C,0.222 µM (active)
4,CC1(C)CC(=O)c2c(C(F)(F)F)nn(-c3ccc(C(N)=O)c(NC4CCC(O)CC4)c3)c2C1 (stereo not given),0.0701 µM (active)
5,Cc1cccc(Nc2nc(N[C@@H]3CCCC[C@H]3N)ncc2C(N)=O)c1,15.7 µM (active)

# Same assay, conditions: iHSKM muscle cells + IFN-b, HiBiT or CellTiter-Glo, 24 h; Viability
row,SMILES,Potency
1,COc1cc2nccc(Oc3ccc(NC(=O)Nc4ccc(F)cc4F)c(F)c3)c2cc1OC,7.87 µM (active)
2,COc1ccc(-c2ccc3ncc4c(c3c2)n(-c2ccc(N3CCNCC3)c(C(F)(F)F)c2)c(=O)n4C)cn1,4.43 µM (active)
3,CN(C)CCN(C)C(=O)c1ccc(NC(=O)Nc2ccc(-c3nc(N4CCOCC4)c4ccn(CC(F)(F)F)c4n3)cc2)cc1,1.11 µM (active)

# Same assay, conditions: iHSKM muscle cells + IFN-b, HiBiT or CellTiter-Glo, 24 h; Viability; at 45.9 µM (top of the series)
row,SMILES,"activity change, negative = inhibition"
1,COc1ccc2nc3cc(Cl)ccc3c(Nc3cc(CN4CCCC4)c(O)c(CN4CCCC4)c3)c2n1,-8.41% (inactive)
2,O=C(Nc1cccc(Cl)c1)Nc1ncc(CCNc2ncnc3ccsc23)s1,8.48% (inactive)
3,OC(c1cc(C(F)(F)F)nc2c(C(F)(F)F)cccc12)C1CCCCN1 (stereo not given),-12.8% (inactive)
4,O=C1CN2Cc3c(ccc(Cl)c3Cl)N=C2N1,-3.92% (inactive)
5,NC1(C(=O)N[C@@H](CCO)c2ccc(Cl)cc2)CCN(c2ncnc3[nH]ccc23)CC1,-19.1% (inactive)
6,CNC(=O)c1cc(COc2nnc(Nc3ccc(Cl)cc3)c3ccoc23)ccn1,-24.9% (inactive)
7,CCc1cc(-c2n[nH]c(C)c2-c2ccc3c(c2)OCCO3)c(O)cc1O,-3.79% (inactive)
8,Fc1ccc(CNc2ncnc3ccc(F)cc23)cc1,2.98% (inactive)
